SMILES strings stand for the structures. The campaign covered roughly 1,900 compounds. About 1,600 (84%) were called active.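 Rule for the calls: active = mean activation above a set limit taken from the primary screen (cut at about 8% in these data); inactive = the rest.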 So high a share suggests a set chosen from earlier hits. Not all results are given here.

The nature of the assay: FXN GAA850 promoter activators in reporter cells, confirmation, cell-based, luminescence, HEK293 lucGAA850, triplicate (AID 588351).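 Note: 0% = DMSO wells and 100% = 10 µM SAHA wells.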 The note with it: HEK293 lucGAA850 FXN promoter luciferase reporter, 24 h; at 6 µM; stronger effect = higher value.
Turning to `CC(C)(C)c1ccc(OC(=O)N2CCCCC2)cc1`, the activation is 35% (active).
